± gives the standard deviation of the averaged measurements.
Columns and labels:
Test in all cases: promoter activity interaction Z-score (Lux/OD deviation from empty-vector control); higher = stronger promoter induction by the compound
[1] = tested on: E. coli BW25113 acrABp lux reporter
Procedure, shortened: (§1)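 E. coli BW25113 luxCDABE reporter strains grew at 37°C in 40 µl LB Lennox in 384-well plates, with OD600 and luminescence read every 30 min for 12 h. After integration over 0–8 h for wild type or 1–9 h for deletion strains, wells under 10% of the median growth value were removed. Each score is the Z-transformed residual of growth-normalised luminescence fitted against a control.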

[2] = tested on: E. coli BW25113 marRABp lux reporter
Procedure, shortened: as §1

[3] = tested on: E. coli BW25113 micFp lux reporter
Procedure, shortened: as §1

[4] = tested on: E. coli BW25113 ompFp lux reporter
Procedure, shortened: as §1

[5] = tested on: E. coli BW25113 robp lux reporter
Procedure, shortened: as §1

[6] = tested on: E. coli BW25113 soxSp lux reporter
Procedure, shortened: as §1

[7] = tested on: E. coli BW25113 tolCp lux reporter
Procedure, shortened: as §1

[8] = 18.1 µg/ml, genetic background: wild type
[9] = 18.1 µg/ml, genetic background: ΔmarA
[10] = 18.1 µg/ml, genetic background: Δrob
[11] = 18.1 µg/ml, genetic background: ΔsoxS
[12] = 36.3 µg/ml, genetic background: wild type
[13] = 36.3 µg/ml, genetic background: ΔmarA
[14] = 36.3 µg/ml, genetic background: Δrob
[15] = 36.3 µg/ml, genetic background: ΔsoxS
[16] = 72.6 µg/ml, genetic background: wild type
[17] = 72.6 µg/ml, genetic background: ΔmarA
[18] = 72.6 µg/ml, genetic background: Δrob
[19] = 72.6 µg/ml, genetic background: ΔsoxS
[20] = 145.1 µg/ml, genetic background: wild type
[21] = 145.1 µg/ml, genetic background: ΔmarA
[22] = 145.1 µg/ml, genetic background: Δrob
[23] = 145.1 µg/ml, genetic background: ΔsoxS

## Oc1cc(O)c2c(c1)O[C@@H](c1ccc(O)c(O)c1)[C@H](O)C2 [Catechin]
[1]; [8]
  promoter activity interaction Z-score: 0.118 ± 0.17
[1]; [9]
  promoter activity interaction Z-score: -0.352 ± 0.15
[1]; [10]
  promoter activity interaction Z-score: 0.3299 ± 0.003
[1]; [11]
  promoter activity interaction Z-score: -0.306 ± 0.42
[1]; [12]
  promoter activity interaction Z-score: 0.149 ± 0.084
[1]; [13]
  promoter activity interaction Z-score: -1.14 ± 0.28
[1]; [14]
  promoter activity interaction Z-score: 0.394 ± 0.14
[1]; [15]
  promoter activity interaction Z-score: -0.191 ± 0.27
[1]; [16]
  promoter activity interaction Z-score: -0.243 ± 0.23
[1]; [17]
  promoter activity interaction Z-score: -0.35 ± 0.0073
[1]; [18]
  promoter activity interaction Z-score: 0.0378 ± 0.18
[1]; [19]
  promoter activity interaction Z-score: -0.0752 ± 0.23
[1]; [20]
  promoter activity interaction Z-score: -0.205 ± 0.27
[1]; [21]
  promoter activity interaction Z-score: -0.135 ± 0.26
[1]; [22]
  promoter activity interaction Z-score: 0.0277 ± 0.083
[1]; [23]
  promoter activity interaction Z-score: -0.364 ± 0.16
[2]; [8]
  promoter activity interaction Z-score: 0.176 ± 0.43
[2]; [9]
  promoter activity interaction Z-score: -0.0258 ± 0.23
[2]; [10]
  promoter activity interaction Z-score: 0.052 ± 0.11
[2]; [11]
  promoter activity interaction Z-score: -0.135 ± 0.017
[2]; [12]
  promoter activity interaction Z-score: -0.308 ± 0.32
[2]; [13]
  promoter activity interaction Z-score: -0.311 ± 0.035
[2]; [14]
  promoter activity interaction Z-score: -0.0876 ± 0.28
[2]; [15]
  promoter activity interaction Z-score: -0.0441 ± 0.25
[2]; [16]
  promoter activity interaction Z-score: 0.00953 ± 0.33
[2]; [17]
  promoter activity interaction Z-score: -0.104 ± 0.28
[2]; [18]
  promoter activity interaction Z-score: -0.105 ± 0.045
[2]; [19]
  promoter activity interaction Z-score: -0.241 ± 0.033
[2]; [20]
  promoter activity interaction Z-score: -0.286 ± 0.36
[2]; [21]
  promoter activity interaction Z-score: -0.359 ± 0.22
[2]; [22]
  promoter activity interaction Z-score: -0.128 ± 0.36
[2]; [23]
  promoter activity interaction Z-score: -0.183 ± 0.067
[3]; [8]
  promoter activity interaction Z-score: -0.45 ± 0.11
[3]; [9]
  promoter activity interaction Z-score: -0.0948 ± 0.022
[3]; [10]
  promoter activity interaction Z-score: -0.0243 ± 0.03
[3]; [11]
  promoter activity interaction Z-score: -0.43 ± 0.036
[3]; [12]
  promoter activity interaction Z-score: -0.372 ± 0.21
[3]; [13]
  promoter activity interaction Z-score: -0.115 ± 0.1
[3]; [14]
  promoter activity interaction Z-score: -0.0591 ± 0.057
[3]; [15]
  promoter activity interaction Z-score: -0.4729 ± 0.00069
[3]; [16]
  promoter activity interaction Z-score: -0.209 ± 0.095
[3]; [17]
  promoter activity interaction Z-score: -0.0545 ± 0.022
[3]; [18]
  promoter activity interaction Z-score: -0.0723 ± 0.19
[3]; [19]
  promoter activity interaction Z-score: -0.295 ± 0.12
[3]; [20]
  promoter activity interaction Z-score: -0.569 ± 0.15
[3]; [21]
  promoter activity interaction Z-score: -0.0791 ± 0.1
[3]; [22]
  promoter activity interaction Z-score: -0.0881 ± 0.0077
[3]; [23]
  promoter activity interaction Z-score: -0.263 ± 0.028
[4]; [8]
  promoter activity interaction Z-score: 0.365 ± 0.41
[4]; [9]
  promoter activity interaction Z-score: -0.591 ± 0.23
[4]; [10]
  promoter activity interaction Z-score: -0.0407 ± 0.17
[4]; [11]
  promoter activity interaction Z-score: -0.757 ± 0.35
[4]; [12]
  promoter activity interaction Z-score: 0.374 ± 0.65
[4]; [13]
  promoter activity interaction Z-score: -0.588 ± 0.15
[4]; [14]
  promoter activity interaction Z-score: 0.0282 ± 0.096
[4]; [15]
  promoter activity interaction Z-score: -0.571 ± 0.38
[4]; [16]
  promoter activity interaction Z-score: 0.326 ± 0.55
[4]; [17]
  promoter activity interaction Z-score: -0.202 ± 0.48
[4]; [18]
  promoter activity interaction Z-score: -0.391 ± 0.39
[4]; [19]
  promoter activity interaction Z-score: -0.391 ± 0.094
[4]; [20]
  promoter activity interaction Z-score: -0.0294 ± 0.93
[4]; [21]
  promoter activity interaction Z-score: -0.395 ± 0.18
[4]; [22]
  promoter activity interaction Z-score: 0.079 ± 0.47
[4]; [23]
  promoter activity interaction Z-score: -0.14 ± 0.27
[5]; [8]
  promoter activity interaction Z-score: 1.06 ± 0.79
[5]; [9]
  promoter activity interaction Z-score: -0.456 ± 0.041
[5]; [10]
  promoter activity interaction Z-score: 0.533 ± 0.081
[5]; [11]
  promoter activity interaction Z-score: 0.443 ± 0.12
[5]; [12]
  promoter activity interaction Z-score: 0.0214 ± 0.94
[5]; [13]
  promoter activity interaction Z-score: -0.758 ± 0.23
[5]; [14]
  promoter activity interaction Z-score: 0.0934 ± 0.32
[5]; [15]
  promoter activity interaction Z-score: 0.783 ± 1.1
[5]; [16]
  promoter activity interaction Z-score: 0.124 ± 0.48
[5]; [17]
  promoter activity interaction Z-score: -0.279 ± 0.31
[5]; [18]
  promoter activity interaction Z-score: -0.125 ± 0.14
[5]; [19]
  promoter activity interaction Z-score: -0.0104 ± 0.026
[5]; [20]
  promoter activity interaction Z-score: 0.00344 ± 0.46
[5]; [21]
  promoter activity interaction Z-score: 0.234 ± 0.22
[5]; [22]
  promoter activity interaction Z-score: -0.253 ± 0.025
[5]; [23]
  promoter activity interaction Z-score: 0.154 ± 0.41
[6]; [8]
  promoter activity interaction Z-score: -0.0785 ± 0.09
[6]; [9]
  promoter activity interaction Z-score: 0.187 ± 0.029
[6]; [10]
  promoter activity interaction Z-score: 0.051 ± 0.17
[6]; [11]
  promoter activity interaction Z-score: -0.175 ± 0.061
[6]; [12]
  promoter activity interaction Z-score: -0.0143 ± 0.021
[6]; [13]
  promoter activity interaction Z-score: 0.127 ± 0.097
[6]; [14]
  promoter activity interaction Z-score: 0.055 ± 0.095
[6]; [15]
  promoter activity interaction Z-score: -0.0693 ± 0.098
[6]; [16]
  promoter activity interaction Z-score: -0.0515 ± 0.13
[6]; [17]
  promoter activity interaction Z-score: 0.0702 ± 0.24
[6]; [18]
  promoter activity interaction Z-score: 0.012 ± 0.11
[6]; [19]
  promoter activity interaction Z-score: -0.155 ± 0.42
[6]; [20]
  promoter activity interaction Z-score: -0.342 ± 0.028
[6]; [21]
  promoter activity interaction Z-score: -0.0381 ± 0.14
[6]; [22]
  promoter activity interaction Z-score: -0.122 ± 0.12
[6]; [23]
  promoter activity interaction Z-score: -0.346 ± 0.37
[7]; [8]
  promoter activity interaction Z-score: 0.35 ± 1.1
[7]; [9]
  promoter activity interaction Z-score: 0.209 ± 0.5
[7]; [10]
  promoter activity interaction Z-score: 0.0748 ± 1.2
[7]; [11]
  promoter activity interaction Z-score: -0.253 ± 0.35
[7]; [12]
  promoter activity interaction Z-score: -0.149 ± 0.74
[7]; [13]
  promoter activity interaction Z-score: -0.0811 ± 0.12
[7]; [14]
  promoter activity interaction Z-score: 0.0597 ± 0.79
[7]; [15]
  promoter activity interaction Z-score: -0.531 ± 0.23
[7]; [16]
  promoter activity interaction Z-score: -0.323 ± 0.58
[7]; [17]
  promoter activity interaction Z-score: 0.371 ± 0.19
[7]; [18]
  promoter activity interaction Z-score: -0.107 ± 0.25
[7]; [19]
  promoter activity interaction Z-score: -0.249 ± 0.24
[7]; [20]
  promoter activity interaction Z-score: -0.897 ± 0.36
[7]; [21]
  promoter activity interaction Z-score: 0.397 ± 0.58
[7]; [22]
  promoter activity interaction Z-score: 0.104 ± 0.68
[7]; [23]
  promoter activity interaction Z-score: 0.637 ± 0.9
